# Assays:
# CHO = test: % viability of CHO cells (MTT); higher = less toxic; conditions: 48 h
# Outline: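 After overnight attachment of CHO cells seeded at 10^6 cells/well in 200 µL, the medium was exchanged for fresh medium holding compound at 2 or 20 µM. Exposure lasted 48 h. Survival was read with the colorimetric tetrazolium (MTT) assay and expressed as percent of untreated cells.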
# HepG2-A16-CD81 = test: % inhibition of HepG2 viability (CellTiter-Glo); higher = more toxic; conditions: 5 µM;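 also: HepG2-A16-CD81 hepatoma cells plated as in the liver-stage assay but without sporozoites, with DMSO wells as negative and 25 µM puromycin as positive control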
# [1] = test system: Plasmodium falciparum NF54 stage IV/V gametocytes; test: % inhibition of gametocyte viability (PrestoBlue); higher = more inhibition; conditions: 48 h
# Outline: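 Compound at 1 or 5 µM was incubated with Stage IV/V NF54 gametocytes (2% gametocytaemia, 5% haematocrit) for 48 h at 37 °C, stationary and hypoxic. A 2 h PrestoBlue step followed, with fluorescence read at 612 nm on transferred supernatant. Inhibition of gametocyte viability, in percent, was normalised to vehicle and kill controls from a single run.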
# [2] = test system: Plasmodium falciparum NF54 asexual blood stage; test: % inhibition of asexual blood stage proliferation (pLDH); higher = more inhibition; conditions: 72 h
# Outline: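 Compound was tested at 2 or 20 µM against Plasmodium falciparum NF54 ring stages (1% haematocrit, 2% parasitaemia) for 72 h at 37 °C in 4% CO2, 3% O2 and 93% N2. Survival was read at 620 nm with the parasite lactate dehydrogenase assay, and inhibition of asexual proliferation was given as a percentage of controls.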
# [3] = test system: Plasmodium falciparum NF54 stage IV/V gametocytes; test: % inhibition of gametocyte viability (ATP bioluminescence); higher = more inhibition; conditions: 24 h
# Outline: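 Compound at 1 or 5 µM was tested on stage IV/V NF54 gametocytes, enriched on density gradients and plated at 30,000 per well in 96-well plates. After 24 h at 37 °C, ATP was quantified by Promega BacTiter Glo bioluminescence. Values are percent inhibition of gametocyte viability from one run, normalised to controls.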
# [4] = test system: Plasmodium falciparum NF54 stage IV/V gametocytes; test: % inhibition of gametocyte viability (luciferase reporter); higher = more inhibition; conditions: 48 h
# Outline: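 Percent inhibition came from luminescence and was normalised to controls in a single run. Gametocytes (stage IV/V, NF54-Pfs16-GFP-Luc line, 2% gametocytaemia, 2% haematocrit) were treated with compound at 1 or 5 µM and incubated for 48 h at 37 °C without agitation under hypoxia. Readings used 30 µL lysate with 30 µL Promega luciferin substrate on a GloMax-Multi+ reader, integrating for 10 s.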
Structure (SMILES),% viability of CHO cells (CHO; 2 µM) [%],% viability of CHO cells (CHO; 20 µM) [%],% inhibition of HepG2 viability (HepG2-A16-CD81) [%],% inhibition of gametocyte viability ([1]; 1 µM) [%],% inhibition of gametocyte viability ([1]; 5 µM) [%],% inhibition of asexual blood stage proliferation ([2]; 2 µM) [%],% inhibition of asexual blood stage proliferation ([2]; 20 µM) [%],% inhibition of gametocyte viability ([3]; 1 µM) [%],% inhibition of gametocyte viability ([3]; 5 µM) [%],% inhibition of gametocyte viability ([4]; 1 µM) [%],% inhibition of gametocyte viability ([4]; 5 µM) [%]
CCc1oc2ccccc2c1C(=O)c1ccc(O)cc1,152,112,9.97,< 0,17.5,29.1,6.67,< 0,< 0,< 0,9.06
CC(C)(C)NC(=O)[C@@H]1C[C@@H]2CCCC[C@@H]2CN1C[C@@H](O)[C@H](Cc1ccccc1)NC(=O)[C@H](CC(N)=O)NC(=O)c1ccc2ccccc2n1,89,114,10.9,< 0,19.6,40,58.3,< 0,< 0,< 0,< 0
C(=C\c1nc2ccccc2[nH]1)/c1ccc2c(c1)OCO2,110,50.4,6.95,57.1,71.2,15.3,29.1,< 0,< 0,5.91,73.3
C[C@H](c1cccc2ccccc12)N(C)Cc1ccccc1,98.5,116,0.334,6.61,7.59,9.39,18.9,< 0,< 0,< 0,< 0
COC(=O)Nc1nc2c(C)cccc2[nH]1,101,86.1,-1.33,< 0,< 0,-2.03,-14,< 0,< 0,< 0,< 0
CN1CCN(c2ccc3[nH]c(-c4ccc5[nH]c(-c6ccc(O)cc6)nc5c4)nc3c2)CC1,106,115,18.2,< 0,< 0,82.9,80.9,< 0,< 0,< 0,20.9
O=C(NN1C(=O)[C@@H]2C3C=CC([C@H]4C[C@@H]34)[C@@H]2C1=O)c1ccc(C(F)(F)F)cc1,97.4,120,-2.51,< 0,< 0,4.37,23,1.06,< 0,< 0,4.75
NC(=O)c1[nH]c2ccc(S(N)(=O)=O)cc2c1-c1ccccc1,93.5,98.8,8.64,< 0,19.1,16.9,72.7,< 0,< 0,11.7,< 0
Cc1cc(NS(=O)(=O)c2ccc(-c3ccc(F)cc3F)cc2)no1,95.4,116,1.14,2.55,66.2,-0.00494,-3.92,0.517,< 0,< 0,< 0
CCCC(=O)OCCc1ccccc1,114,99.3,0.113,10.7,4.24,8.06,16.5,< 0,< 0,< 0,0.854
Cc1ccc(Oc2ccccc2-c2csc(NC3=NCCCN3)n2)c(C)c1,104,112,13,< 0,< 0,11.5,88.7,< 0,< 0,< 0,< 0

# From the supplement of paper PMC7801607
